Hits are enriched below; roughly 7.8% of the tested compounds scored in any of these assays.
MITF inh – inhibitors of MITF, primary screen, MITF inhibitor project, cell-based, luminescence | TRPM1 promoter luciferase, 24 h | inhibition, % (concentration not given with the values) | 37,000 compounds, 0.28% hits; in the data active = inhibition above about 85%;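 note: human melanocyte line stably carrying TRPM1 promoter luciferase reporter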
NOMO-1 viab – NOMO-1 AML cell viability reduction, primary screen, STK33 inhibitor project, CellTiter-Glo luminescence; NOMO-1 AML viability, 72 h; inhibition, % (concentration not given with the values); 37,000 compounds, 7.5% hits; AID 2330, 2010; in the data active = inhibition above about 80%
PD-1 reverse act – activators reversing PD-1 mediated T-cell inhibition, primary screen, luminescence, primary human CD4 T cells, PD-L1 beads. CellTiter-Glo 96 h. activation, % (test concentration not listed). 29,000 tested, under 10 active; call rule not given here;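 note: 0% = median vehicle wells and 100% = positive control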
Hedgehog inh – Hedgehog pathway signaling inhibitors, primary screen, luminescence, Shh-LIGHT2 cells, Gli-luciferase | Shh-LIGHT2 Gli-luciferase reporter, 30 h | inhibition, % (no concentration beside the values) | 22,000 compounds, 2.1% hits | AID 2313, 2010;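 active = mean inhibition across valid replicates above about 65%, limit read from the data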;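 note: pathway switched on by Shh-conditioned medium diluted 1 in 25 in low serum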
* hit, by the source's call; . = no result shown.

SMILES	MITF inh	NOMO-1 viab	PD-1 reverse act	Hedgehog inh
COc1ccc2c(c1)OCC(Cc1ccc(OC)c(OC(C)=O)c1)C2=O (configuration not stated)	4	108*	.	3
CNC(=O)COc1ccc(Nc2nnc(-c3ccc(OC)cc3)c3ccccc23)cc1	-12	14	.	.
CC1CN(c2nc3ccccc3nc2SCC(=O)Nc2ccccc2)CC(C)O1 (configuration not stated)	-12	88*	-2	-36
CC1(C)C(=S)NC(c2ccccc2)N1O (configuration not stated)	4	17	0	0
Cc1cccc2c(C(=O)NCCN3CCOCC3)cc(-c3ccccc3Cl)nc12	2	-4	.	.
O=c1[nH]c2ccc(F)cc2c(O)c1-c1ccccc1	-7	-10	-1	.
COc1cccc2cc(C(=O)CC3(O)C(=O)N(Cc4ccccc4)c4ccc(Br)cc43)c(=O)oc12 (configuration not stated)	14	127*	-6	.
C[C@@H]1CN([C@H](C)CO)C(=O)c2cc(NS(=O)(=O)c3ccc(Cl)cc3)ccc2O[C@@H]1CN(C)Cc1ccccc1	-14	87*	-1	13
C[C@@H]1CCCCO[C@@H](CN(C)C(=O)Nc2ccc(F)cc2)[C@@H](C)CN([C@H](C)CO)C(=O)c2cc(NS(=O)(=O)c3cn(C)cn3)ccc2O1	13	11	0	-8
COc1ccc(/C=N/n2c(=O)c3c(ncn3/N=C/c3ccc(OC)cc3)n(C)c2=O)cc1	-5	11	0	.
COc1ccc(S(=O)(=O)Nc2ccc3c(c2)CC(=O)N([C@H](C)CO)C[C@@H](C)[C@@H](CN(C)Cc2ccc(Cl)c(Cl)c2)O3)cc1	-6	114*	-1	31
O=c1cc(-c2ccc(O)cc2)oc2cc(O[C@@H]3O[C@H](CO)[C@@H](O)[C@H](O)[C@H]3O[C@H]3OC[C@](O)(CO)[C@H]3O)ccc12	-2	-13	2	-4
COC(=O)C1=C(N)C(C(=O)OC)=c2s/c(=C/c3ccccc3)c(=O)n2C1c1ccccc1 (configuration not stated)	-22	30	5	-47
CNC(=O)c1cccc2cccc(Br)c12	9	-5	-1	-12
C[C@@H]1CN([C@H](C)CO)C(=O)Cc2cc(NC(=O)CCN3CCOCC3)ccc2O[C@H]1CN(C)Cc1ccc(-c2ccccc2)cc1	-26	9	0	15
C[C@@H]1CN([C@H](C)CO)C(=O)Cc2cc(NC(=O)Cc3cn(C)c4ccccc34)ccc2O[C@H]1CN(C)Cc1ccc(Cl)c(Cl)c1	32	115*	-1	-9
CS(=NC(=O)Nc1ccc(Cl)cc1)c1sc(Cl)c2c1C(=O)CCC2 (configuration not stated)	3	116*	-2	53
C[C@H]1CN([C@@H](C)CO)C(=O)c2cccc(NC(=O)NC3CCCCC3)c2O[C@@H]1CN(C)S(=O)(=O)c1ccc(Cl)cc1	4	5	1	30
O=C(Nc1ccc(C2=NCCO2)cc1)c1ccc(C(F)(F)F)cc1	7	38	1	-64
C[C@H]1CN([C@@H](C)CO)C(=O)c2cccc(NC(=O)Nc3ccc(C(F)(F)F)cc3)c2O[C@@H]1CN(C)Cc1ccc2c(c1)OCO2	19	109*	-5	-9
COC(=O)C1=C(N)OC2=C(CCCC2=O)C1c1cccnc1 (configuration not stated)	8	-14	3	-15
CN(C)c1ccc(C(=C2C=CC(=[N+](C)C)C=C2)c2ccc(N(C)C)cc2)cc1	109*	112*	.	97*
C[C@H](CO)N1C[C@H](C)[C@H](CN(C)Cc2ccc(-c3ccccc3)cc2)Oc2ccc(NC(=O)Nc3ccc(C(F)(F)F)cc3)cc2CC1=O	5	126*	-3	-25
Cc1ccc(S(=O)(=O)N(C)C[C@H]2Oc3c(NC(=O)Nc4ccc(F)cc4)cccc3C(=O)N([C@@H](C)CO)C[C@H]2C)cc1	50	98*	-2	14
C[C@@H]1CN([C@@H](C)CO)C(=O)Cc2cc(NC(=O)Cc3cn(C)c4ccccc34)ccc2O[C@@H]1CN(C)Cc1ccc(Cl)c(Cl)c1	17	107*	-4	-20
COc1cc(C2c3c(cc(OC)c(O)c3O)CC(CO)C2CO[C@@H]2O[C@H](C(=O)O)[C@@H](O)[C@H](O)[C@H]2O)cc(OC)c1O (some centres not stated)	-3	-11	3	-15
